The results in this text go back to PubChem BioAssay (EPA / NIEHS).

Activity calls are given as the source filed them. Rule for the calls: active = hit-call score of the fitted dose curve at least 0.9, where 1 is the maximum; inactive = score below 0.9.

The nature of assay [1]: ATG_GLI_CIS: Attagene CIS-FACTORIAL HepG2 Assay for human Zinc Finger Protein GLI1 (AID 2282945). The following applies: HepG2, Attagene cis-factorial reporter mRNA, GLI element; actives raise or lower the signal. In short, it runs like this: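 Bidirectional curve fits relative to DMSO, using reporter mRNA levels from RT-PCR plus capillary electrophoresis. Cells were HepG2 transiently carrying cis-regulated reporter constructs, harvested 24 h after dosing.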

Assay [2] is described as follows: ATG_GRE_CIS: Attagene CIS-FACTORIAL HepG2 Assay for human Glucocorticoid Response Elements (GRE) (AID 2282947). The following applies: HepG2 GRE cis-reporter, Attagene multiplex mRNA; actives raise or lower the signal. Summed up:
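Reporter transcripts read by RT-PCR with capillary electrophoresis fluorescence after a 24 h chemical exposure of HepG2 cells transiently transfected with multiple cis-element reporter units. Gain or loss fitted against DMSO.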

Assay [3] in a line: ATG_ISRE_CIS: Attagene CIS-FACTORIAL HepG2 Assay for human Interferon Regulatory Factor 1 (IRF1) binding to an Interferon-Stimulated Response Element (ISRE) (AID 2282948). The following applies: HepG2 ISRE cis-reporter (Attagene), mRNA transcription readout; actives raise or lower the signal. Summed up: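 Multiplexed mRNA reporter readout in human liver HepG2 cells: cis-element-driven reporters transfected, compound added for 24 h, transcripts amplified, fluorescently labelled and sized by capillary electrophoresis; curve fitting bidirectional against DMSO.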

The nature of assay [4]: ATG_M_32_CIS: Attagene CIS-FACTORIAL HepG2 Assay for M32 Transcription Factor (Internal Marker) (AID 2282949).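 Note: background control marker of the multiplexed CIS panel rather than a real target.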 The following applies: HepG2 Attagene cis-factorial M32 reporter, mRNA; actives raise or lower the signal. In short, it runs like this:
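HepG2 human liver cells transiently transfected with cis-promoter-driven multiple reporter transcription units, dosed 24 h. Reporter mRNA quantified by RT-PCR, FAM-labelled primer extension, HpaI digest and capillary electrophoresis; bidirectional fit versus DMSO baseline.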

Assay [5] is described as follows: ATG_M_06_CIS: Attagene CIS-FACTORIAL HepG2 Assay for M06 Transcription Factor (Internal Marker) (AID 2282950). The following applies: HepG2 Attagene CIS-FACTORIAL M06 internal marker reporter; actives raise or lower the signal. In short, it runs like this: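 Terse: HepG2, transient MRTU transfection (FuGene 6), 24 h dosing; total RNA, oligo(dT) RT, PCR, FAM label, HpaI cut, capillary electrophoresis; bidirectional fit vs DMSO baseline; background-control endpoint.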

In assay [6] the target is Hypoxia-inducible factor 1-alpha (Homo sapiens) (UniProt Q16665). In words: ATG_HIF1a_CIS: Attagene CIS-FACTORIAL HepG2 Assay for human Hypoxia Inducible Factor 1 (HIF1A) (AID 2282951). The following applies: HepG2 Attagene cis-factorial HIF1a reporter transcription; actives raise or lower the signal. Summed up: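 Endogenous-TF cis reporter readout, human HepG2 cells, 24 h incubation; mRNA detected via RT-PCR and capillary electrophoresis fluorescence; DMSO-normalised bidirectional fitting.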

The target in assay [7] is Hepatocyte nuclear factor 6 (Homo sapiens) (UniProt Q9UBC0). In words: ATG_HNF6_CIS: Attagene CIS-FACTORIAL HepG2 Assay for human Hepatocyte Nuclear Factor 6 (HNF6) (AID 2282952). The following applies: HepG2 Attagene cis-factorial HNF6 reporter transcription; actives raise or lower the signal. Summed up:
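Readout: fluorescent reporter-transcript fragments resolved by capillary electrophoresis after RT-PCR, reflecting endogenous factor activity in transfected HepG2. Exposure 24 h. Gain or loss of signal fitted bidirectionally against DMSO.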

For assay [8], the target named is Heat shock factor protein 1 (Homo sapiens) (UniProt Q00613). In words: ATG_HSE_CIS: Attagene CIS-FACTORIAL HepG2 Assay for human Heat Shock Transcription Factor 1 (HSE) (AID 2282953). The following applies: HepG2 HSE cis-reporter, Attagene RNA transcription; actives raise or lower the signal. In short, it runs like this: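 Read-out: fluorescence of reporter-specific RT-PCR fragments separated by capillary electrophoresis. HepG2 carrying transfected cis-element reporter units; 24 h dosing; activity fitted in both directions relative to DMSO baseline.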

Assay [9] can be described thus: ATG_MRE_CIS: Attagene CIS-FACTORIAL HepG2 Assay for human Metal Responsive Element (MRE) (AID 2282954). The following applies: HepG2 MRE cis-reporter transcription, Attagene multiplex; actives raise or lower the signal. In short, it runs like this:
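Endogenous MRE-dependent transcription read as reporter mRNA in transiently transfected human HepG2 cells at 24 h. RNA reverse-transcribed, PCR-amplified, labelled and resolved by capillary electrophoresis; gain or loss relative to DMSO.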

Chain of Hypoxia-inducible factor 1-alpha (Homo sapiens) (Q16665 whole entry, looked up): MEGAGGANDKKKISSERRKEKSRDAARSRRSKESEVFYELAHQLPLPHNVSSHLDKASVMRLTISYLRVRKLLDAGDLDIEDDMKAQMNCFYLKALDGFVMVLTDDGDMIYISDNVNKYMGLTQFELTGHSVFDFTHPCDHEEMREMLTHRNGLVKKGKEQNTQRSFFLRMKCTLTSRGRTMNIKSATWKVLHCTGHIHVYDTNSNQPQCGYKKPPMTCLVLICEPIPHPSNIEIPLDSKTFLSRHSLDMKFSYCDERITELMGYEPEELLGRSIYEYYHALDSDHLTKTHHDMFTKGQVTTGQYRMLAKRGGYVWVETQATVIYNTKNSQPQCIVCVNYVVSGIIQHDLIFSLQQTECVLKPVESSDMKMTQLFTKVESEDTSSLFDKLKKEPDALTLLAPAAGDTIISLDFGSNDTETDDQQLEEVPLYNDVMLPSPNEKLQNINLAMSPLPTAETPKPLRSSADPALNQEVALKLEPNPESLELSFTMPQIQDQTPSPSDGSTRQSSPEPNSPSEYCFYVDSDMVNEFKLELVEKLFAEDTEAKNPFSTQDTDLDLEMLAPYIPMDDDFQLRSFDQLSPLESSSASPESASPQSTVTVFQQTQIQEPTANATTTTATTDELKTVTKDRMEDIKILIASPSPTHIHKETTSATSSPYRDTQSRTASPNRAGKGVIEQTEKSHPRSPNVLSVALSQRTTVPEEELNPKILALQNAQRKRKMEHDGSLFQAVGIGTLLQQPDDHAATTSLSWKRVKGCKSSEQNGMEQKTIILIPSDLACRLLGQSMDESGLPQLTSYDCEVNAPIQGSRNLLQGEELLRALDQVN
Chain of Hepatocyte nuclear factor 6 (Homo sapiens) (Q9UBC0 whole entry, looked up, the tested form may be a part): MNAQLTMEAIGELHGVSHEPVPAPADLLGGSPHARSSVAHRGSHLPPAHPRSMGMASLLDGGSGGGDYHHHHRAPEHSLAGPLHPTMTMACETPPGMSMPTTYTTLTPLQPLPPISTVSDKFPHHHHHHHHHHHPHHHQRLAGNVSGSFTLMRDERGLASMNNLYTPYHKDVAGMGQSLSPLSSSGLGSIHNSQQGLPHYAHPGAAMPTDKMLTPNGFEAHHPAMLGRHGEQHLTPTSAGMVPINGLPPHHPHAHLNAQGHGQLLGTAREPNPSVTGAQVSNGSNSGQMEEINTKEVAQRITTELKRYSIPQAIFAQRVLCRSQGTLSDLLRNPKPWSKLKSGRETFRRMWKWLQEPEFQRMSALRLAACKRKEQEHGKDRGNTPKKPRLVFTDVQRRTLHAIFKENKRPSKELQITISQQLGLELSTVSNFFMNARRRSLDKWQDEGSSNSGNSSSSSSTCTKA
Chain of Heat shock factor protein 1 (Homo sapiens) (Q00613 whole entry, looked up, the tested form may be a part): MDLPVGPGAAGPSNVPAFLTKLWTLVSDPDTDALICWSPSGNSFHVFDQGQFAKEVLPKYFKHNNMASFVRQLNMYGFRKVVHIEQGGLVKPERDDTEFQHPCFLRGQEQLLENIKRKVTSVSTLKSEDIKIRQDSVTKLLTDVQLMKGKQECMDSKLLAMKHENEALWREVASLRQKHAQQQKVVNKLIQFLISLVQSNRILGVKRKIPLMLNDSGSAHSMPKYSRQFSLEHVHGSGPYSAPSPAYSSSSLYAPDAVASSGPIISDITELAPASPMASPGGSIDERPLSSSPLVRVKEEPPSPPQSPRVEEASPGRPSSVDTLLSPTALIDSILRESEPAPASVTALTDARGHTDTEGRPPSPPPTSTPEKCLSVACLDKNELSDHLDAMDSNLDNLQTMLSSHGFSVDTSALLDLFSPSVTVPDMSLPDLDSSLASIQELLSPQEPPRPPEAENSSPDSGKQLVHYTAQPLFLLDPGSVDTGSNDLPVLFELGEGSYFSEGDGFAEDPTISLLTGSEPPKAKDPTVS

For `CCN(CC)c1ccc2c(C)cc(=O)oc2c1`, the molecule was classed as inactive in assay [1], in [2], in assay [3], in [4], in assay [5] and in assay [6]. The call in assay [7] and in assay [8] was inactive. For the same molecule, the AC50 in [9] is 71.9 µM (active).
`N=C(N)C(F)(F)C(F)(F)C(F)(F)C(F)(F)C(F)(F)C(F)(F)C(F)(F)F`: the outcome in assay [1], in assay [2], in [3], in assay [4], in assay [5] and in [7] was inactive. The molecule was called inactive in assay [9]. For the same molecule, the AC50 in assay [6] is 242 µM (active).
With `C=CC(F)(F)C(F)(F)C(F)(F)C(F)(F)C(F)(F)C(F)(F)C(F)(F)C(F)(F)F`, the molecule was classed as inactive in assay [1], in assay [2], in assay [3], in assay [4], in [5] and in assay [6]. The call in [7] and in assay [8] was inactive.

For orientation: AC50 means the concentration giving half of the maximal activity seen.
